Our source for the outcome and AC50 values is PubChem BioAssay (EPA / NIEHS).

A short description of test [1]: ATG_CRE_CIS: Attagene CIS-FACTORIAL HepG2 Assay for human cAMP Responsive Element (CRE) binding protein 3 (AID 2282926). Particulars: HepG2 CRE cis-reporter, Attagene multiplexed mRNA; actives raise or lower the signal. The procedure, abridged: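 Induced reporter mRNA from a CRE cis element, measured in HepG2 among many multiplexed units at 24 h. Detection used RT-PCR plus capillary electrophoresis of fluorescent fragments; DMSO served as negative control.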

In test [2] the target is CCAAT/enhancer-binding protein beta (Homo sapiens) (UniProt P17676). In words: ATG_C_EBP_CIS: Attagene CIS-FACTORIAL HepG2 Assay for human CCAAT/Enhancer Binding Protein (C/EBP) beta (AID 2282927). Particulars: HepG2 Attagene cis-factorial transcription factor reporter; actives raise or lower the signal. In outline: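 HepG2 transiently transfected with multiplexed reporter units under cis-regulatory promoters reporting endogenous C/EBPb activity. After 24 h exposure, reporter mRNA assayed by RT-PCR, fluorescent labelling, HpaI digestion and capillary electrophoresis; bidirectional fitting versus DMSO.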
Sequence of CCAAT/enhancer-binding protein beta (Homo sapiens) (P17676 whole entry, looked up): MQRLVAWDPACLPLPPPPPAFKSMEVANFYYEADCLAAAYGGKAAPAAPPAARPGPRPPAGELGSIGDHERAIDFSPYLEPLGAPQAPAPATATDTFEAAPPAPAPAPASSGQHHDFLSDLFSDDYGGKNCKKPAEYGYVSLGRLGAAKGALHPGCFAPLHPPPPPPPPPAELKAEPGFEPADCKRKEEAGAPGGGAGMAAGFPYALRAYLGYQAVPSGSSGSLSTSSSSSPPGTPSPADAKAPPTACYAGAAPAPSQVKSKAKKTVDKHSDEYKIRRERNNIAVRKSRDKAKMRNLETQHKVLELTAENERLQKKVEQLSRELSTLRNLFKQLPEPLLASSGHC

A short description of test [3]: ATG_CMV_CIS: Attagene CIS-FACTORIAL HepG2 Assay for human CMV (Internal Marker) (AID 2282928).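 Also: endpoint acts as a background internal control marker rather than a target.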 Particulars: HepG2 CMV promoter reporter, transcription factor profiling; actives raise or lower the signal. In outline:
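24 h chemical treatment, HepG2 with transient multi-reporter transfection; RNA → oligo(dT) RT → PCR → 6-FAM extension → HpaI digest → CE fluorescence. Bidirectional fit, DMSO negative control.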

Test [4] is described as follows: ATG_DR4_LXR_CIS: Attagene CIS-FACTORIAL HepG2 Assay for human Liver X Receptor (LXR), DR4 submotif (AID 2282929). Particulars: HepG2 Attagene DR4 cis-reporter, mRNA transcription; actives raise or lower the signal. The procedure, abridged: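 Endogenous factor activity at a DR4 cis-element is read as reporter mRNA in transiently transfected HepG2 cells. Exposure lasts 24 h; transcripts are amplified, fluorescently labelled and sized by capillary electrophoresis, with DMSO as baseline.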

Test [5] addresses Aryl hydrocarbon receptor (Homo sapiens) (UniProt P35869). In words: ATG_Ahr_CIS: Attagene CIS-FACTORIAL HepG2 Assay for human Aryl Hydrocarbon Receptor (Ahr) (AID 2282930). Particulars: HepG2 AhR cis-factorial reporter transcription; actives raise or lower the signal. The procedure, abridged: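 HepG2 cells transiently transfected with cis-element-driven multiplexed reporter units; endogenous AhR activity read as reporter mRNA 24 h after dosing, via RT-PCR, 6-FAM labelling, HpaI digestion and capillary electrophoresis. Bidirectional fit relative to DMSO.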

Test [6] can be described thus: ATG_AP_1_CIS: Attagene CIS-FACTORIAL HepG2 Assay for human Activator Protein 1 (AP-1) (AID 2282931). Particulars: HepG2 Attagene cis-factorial AP-1 reporter mRNA; actives raise or lower the signal. In outline: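 Fluorescence of labelled PCR fragments separated by capillary electrophoresis gives reporter mRNA levels. HepG2 with transfected cis-regulated reporter units, 24 h exposure; DMSO serves as baseline for bidirectional curve fits.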

A short description of test [7]: ATG_AP_2_CIS: Attagene CIS-FACTORIAL HepG2 Assay for human Activator Protein 2 (AP-2) (AID 2282932). Particulars: HepG2 AP-2 cis-reporter, Attagene transcription factor profiling; actives raise or lower the signal. In outline:
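Read-out: fluorescent reporter mRNA via RT-PCR and capillary electrophoresis, 24 h post-dose in transiently transfected HepG2. Endogenous factors drive cis-promoter reporters; gain or loss of signal fitted bidirectionally against DMSO.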

Test [8] deals with Retinoic acid receptor alpha (Homo sapiens) (UniProt P10276). In words: ATG_DR5_RAR_CIS: Attagene CIS-FACTORIAL HepG2 Assay for human Retinoic Acid Receptor Alpha (RARE), DR5 submotif (AID 2282934). Particulars: HepG2 Attagene cis-factorial RARE DR5 reporter, mRNA; actives raise or lower the signal. In outline:
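HepG2 cells transiently transfected with multiplexed reporter units; DR5 cis-element drives reporter through endogenous transcription factors. After 24 h dosing, reporter mRNA quantified by RT-PCR, fluorescent labeling, HpaI digestion and capillary electrophoresis; bidirectional fitting versus DMSO.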

A short description of test [9]: ATG_E_Box_CIS: Attagene CIS-FACTORIAL HepG2 Assay for human Enhancer Box (E-box) (AID 2282936). Particulars: HepG2 E-box cis-reporter transcription, actives raise or lower the signal. The procedure, abridged: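 Transiently transfected HepG2, endogenous TF-driven reporters, 24 h dosing. Readout: RT-PCR plus capillary electrophoresis of fluorescent reporter fragments. Gain or loss of signal fitted bidirectionally against DMSO baseline.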

Test [10] in a line: ATG_M_61_CIS: Attagene CIS-FACTORIAL HepG2 Assay for M61 Transcription Factor (Internal Marker) (AID 2282937). Particulars: HepG2 Attagene CIS-FACTORIAL M61 internal marker reporter; actives raise or lower the signal. In outline:
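This endpoint serves as an internal background control within a multiplexed HepG2 cis-reporter panel. Cells are exposed for 24 h; reporter mRNA is amplified, fluorescently labelled and sized by capillary electrophoresis, with DMSO as negative control.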

A short description of test [11]: ATG_EGR_CIS: Attagene CIS-FACTORIAL HepG2 Assay for human Early Growth Response 1 (EGR1) (AID 2282938). Particulars: HepG2 Attagene CIS-FACTORIAL EGR reporter mRNA; actives raise or lower the signal. The procedure, abridged:
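HepG2, transient MRTU transfection (cis promoters), 24 h compound. RNA → RT (oligo-dT) → PCR → 6-FAM labelling → HpaI cut → CE fluorescence. Bidirectional fit, DMSO baseline.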

A short description of test [12]: ATG_M_19_CIS: Attagene CIS-FACTORIAL HepG2 Assay for M19 Transcription Factor (Internal Marker) (AID 2282939). Particulars: HepG2 Attagene CIS-FACTORIAL M19 internal marker reporter; actives raise or lower the signal. The procedure, abridged:
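Following a 24 h exposure, RNA from transfected HepG2 cells was reverse-transcribed, PCR-amplified with reporter-specific primers, end-labelled with 6-FAM and HpaI-digested before capillary separation. Values represent gain or loss versus DMSO.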

Test [13] can be described thus: ATG_ERE_CIS: Attagene CIS-FACTORIAL HepG2 Assay for Estrogen Response Element (ERE) (AID 2282940). Particulars: HepG2 ERE cis-reporter, Attagene RNA transcript; actives raise or lower the signal. In outline: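 HepG2, transient cis-reporter units, 24 h exposure. RNA isolated, oligo(dT) RT, reporter-specific PCR, FAM extension, HpaI cut, CE detection. Gain/loss-of-signal vs DMSO.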

Test [14] is described as follows: ATG_Ets_CIS: Attagene CIS-FACTORIAL HepG2 Assay for human Erythroblast Transformation Specific (ETS) (AID 2282941). Particulars: HepG2 ETS cis-reporter transcription, actives raise or lower the signal. In outline:
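Cis-regulated reporter mRNA induction in HepG2 (transient transfection), 24 h exposure, RT-PCR plus capillary electrophoresis detection; DMSO serves as negative control and baseline.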

The target of test [15] is Hepatocyte nuclear factor 3-beta (Homo sapiens) (UniProt Q9Y261). In words: ATG_FoxA2_CIS: Attagene CIS-FACTORIAL HepG2 Assay for human Forkhead box A2 (FOXA2) (AID 2282942). Particulars: HepG2 cis-reporter transcription factor activity, 24 h; actives raise or lower the signal. The procedure, abridged: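 Cells: HepG2, transient multiplex reporter transfection. Exposure 24 h. Detection: reporter-specific RT-PCR, fluorescent labelling, restriction digest, capillary electrophoresis. Analysis: bidirectional curve fit, DMSO as negative control.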
Sequence of Hepatocyte nuclear factor 3-beta (Homo sapiens) (Q9Y261 whole entry, looked up): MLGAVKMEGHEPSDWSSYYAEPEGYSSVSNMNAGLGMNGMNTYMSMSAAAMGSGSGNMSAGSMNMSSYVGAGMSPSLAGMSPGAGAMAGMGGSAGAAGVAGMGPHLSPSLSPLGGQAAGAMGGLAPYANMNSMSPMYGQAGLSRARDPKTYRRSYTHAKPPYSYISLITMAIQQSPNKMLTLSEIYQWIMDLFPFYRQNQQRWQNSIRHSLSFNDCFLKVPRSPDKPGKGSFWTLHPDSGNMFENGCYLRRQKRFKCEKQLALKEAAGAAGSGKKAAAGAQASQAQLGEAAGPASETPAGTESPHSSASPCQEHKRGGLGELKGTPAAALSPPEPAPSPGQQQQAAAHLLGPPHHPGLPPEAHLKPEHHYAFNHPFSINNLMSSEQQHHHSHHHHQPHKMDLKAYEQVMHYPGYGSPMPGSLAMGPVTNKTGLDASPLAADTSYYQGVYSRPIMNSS

A short description of test [16]: ATG_FoxO_CIS: Attagene CIS-FACTORIAL HepG2 Assay for human Forkhead box O (FoxO) (AID 2282943). Particulars: HepG2 Attagene cis-reporter, FoxO element, mRNA; actives raise or lower the signal. The procedure, abridged:
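HepG2 cells transiently transfected with cis-element-driven reporter units report endogenous FoxO activity. After 24 h chemical exposure, reporter mRNA quantified by RT-PCR, fluorescent labeling, HpaI digestion and capillary electrophoresis; bidirectional fit versus DMSO.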

The nature of test [17]: ATG_GATA_CIS: Attagene CIS-FACTORIAL HepG2 Assay for human GATA Binding Protein (AID 2282944). Particulars: HepG2 GATA cis-element reporter, Attagene multiplex mRNA; actives raise or lower the signal. In outline: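 DMSO serves as negative control and baseline for bidirectional fitting of reporter mRNA changes. HepG2 cells bearing transiently transfected cis-promoter reporters were exposed 24 h; transcripts detected via RT-PCR and capillary electrophoresis.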

Test [18] is described as follows: ATG_GLI_CIS: Attagene CIS-FACTORIAL HepG2 Assay for human Zinc Finger Protein GLI1 (AID 2282945). Particulars: HepG2, Attagene cis-factorial reporter mRNA, GLI element; actives raise or lower the signal. The procedure, abridged:
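Transiently transfected HepG2 cells report endogenous transcription factor activity via cis-element-driven reporter units. After 24 h compound exposure, reporter mRNA was measured by RT-PCR with capillary electrophoresis; bidirectional fitting against DMSO baseline.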

Test [19] has as its target Transcription factor E2F1 (Homo sapiens) (UniProt Q01094). In words: ATG_E2F_CIS: Attagene CIS-FACTORIAL HepG2 Assay for human E2F Transcription Factor 1 (AID 2282935). Particulars: HepG2 Attagene cis-reporter, E2F reporter RNA transcripts; actives raise or lower the signal. In outline:
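Transient MRTU transfection of HepG2; 24 h compound exposure; RNA → oligo(dT) RT → PCR → FAM label → HpaI cut → CE fluorescence. Gain/loss of signal fit against DMSO.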

Calls of active or inactive are those of the source. The calls were made as follows: active = hit-call score of the fitted dose curve at least 0.9, where 1 is the maximum; inactive = score below 0.9.

Sequence of Aryl hydrocarbon receptor (Homo sapiens) (P35869 whole entry, looked up): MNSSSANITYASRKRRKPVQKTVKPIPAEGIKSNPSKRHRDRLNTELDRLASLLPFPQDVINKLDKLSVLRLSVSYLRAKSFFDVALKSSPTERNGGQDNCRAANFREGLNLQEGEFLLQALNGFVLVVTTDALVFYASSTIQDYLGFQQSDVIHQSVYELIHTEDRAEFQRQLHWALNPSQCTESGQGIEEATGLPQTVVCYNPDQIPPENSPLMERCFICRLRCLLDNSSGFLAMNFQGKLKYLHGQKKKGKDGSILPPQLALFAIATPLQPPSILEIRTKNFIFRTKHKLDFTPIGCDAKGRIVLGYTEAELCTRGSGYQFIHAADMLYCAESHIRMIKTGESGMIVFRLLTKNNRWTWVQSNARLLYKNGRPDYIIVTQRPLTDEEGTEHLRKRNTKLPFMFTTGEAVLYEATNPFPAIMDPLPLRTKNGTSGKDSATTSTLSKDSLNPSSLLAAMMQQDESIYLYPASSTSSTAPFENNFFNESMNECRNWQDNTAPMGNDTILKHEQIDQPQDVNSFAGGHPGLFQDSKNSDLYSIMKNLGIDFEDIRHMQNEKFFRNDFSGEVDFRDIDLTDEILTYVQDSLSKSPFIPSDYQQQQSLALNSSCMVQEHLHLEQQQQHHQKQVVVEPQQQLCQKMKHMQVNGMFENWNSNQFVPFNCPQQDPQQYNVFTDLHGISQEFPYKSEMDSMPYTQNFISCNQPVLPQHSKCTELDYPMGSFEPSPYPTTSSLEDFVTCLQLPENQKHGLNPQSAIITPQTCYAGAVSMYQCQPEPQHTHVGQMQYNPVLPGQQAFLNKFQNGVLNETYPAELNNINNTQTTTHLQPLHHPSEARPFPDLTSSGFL
Sequence of Retinoic acid receptor alpha (Homo sapiens) (P10276 whole entry, looked up): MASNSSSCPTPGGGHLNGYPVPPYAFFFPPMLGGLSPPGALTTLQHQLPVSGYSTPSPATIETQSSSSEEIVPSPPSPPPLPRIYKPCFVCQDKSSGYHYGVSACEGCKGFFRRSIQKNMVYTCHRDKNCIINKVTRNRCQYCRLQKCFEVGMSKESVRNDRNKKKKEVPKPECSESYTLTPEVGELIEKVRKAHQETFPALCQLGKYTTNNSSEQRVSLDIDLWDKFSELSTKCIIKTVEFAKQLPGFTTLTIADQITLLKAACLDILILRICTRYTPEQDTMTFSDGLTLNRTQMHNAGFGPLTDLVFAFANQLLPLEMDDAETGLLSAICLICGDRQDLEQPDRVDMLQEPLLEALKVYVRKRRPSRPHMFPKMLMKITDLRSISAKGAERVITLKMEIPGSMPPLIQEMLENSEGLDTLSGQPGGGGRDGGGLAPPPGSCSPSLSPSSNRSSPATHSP
Sequence of Transcription factor E2F1 (Homo sapiens) (Q01094 whole entry, looked up): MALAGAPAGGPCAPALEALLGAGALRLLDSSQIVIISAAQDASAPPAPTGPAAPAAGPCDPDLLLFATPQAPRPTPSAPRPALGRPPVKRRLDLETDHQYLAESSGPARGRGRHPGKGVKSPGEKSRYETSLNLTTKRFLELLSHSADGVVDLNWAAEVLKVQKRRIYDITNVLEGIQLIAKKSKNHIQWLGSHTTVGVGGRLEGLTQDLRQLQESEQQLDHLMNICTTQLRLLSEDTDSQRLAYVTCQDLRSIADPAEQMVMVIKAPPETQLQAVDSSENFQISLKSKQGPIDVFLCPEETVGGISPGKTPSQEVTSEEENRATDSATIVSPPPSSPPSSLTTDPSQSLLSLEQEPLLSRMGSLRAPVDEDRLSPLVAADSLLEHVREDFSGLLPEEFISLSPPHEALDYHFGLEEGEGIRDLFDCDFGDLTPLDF

As for `CC(C)CC(C)O` (stereo not given), the outcome in [1], in [2], in test [3], in test [4], in test [5] and in [6] was inactive. In addition, the call in test [7], in test [8], in [9], in test [10], in test [11] and in test [12] was inactive. Further, the call in test [13], in [14], in [15], in [16], in test [17] and in test [18] was inactive.

As for `OCCNCCO`, the compound was classed as inactive in test [1], in [2], in [3], in test [4], in test [5] and in test [6]. Besides, the result in [7], in test [8], in test [19], in [9], in [10] and in test [11] was inactive. Also, the compound was called inactive in [12], in test [13], in test [14], in [15], in test [16] and in test [17]. Also, the result in test [18] was inactive.

Take `O=C1CN(N=Cc2ccc([N+](=O)[O-])o2)C(=O)N1`: the compound was classed as inactive in test [1], in [2], in test [4], in [5], in test [7] and in test [8]. Also, the result in [9], in test [10], in [11], in [12], in [14] and in test [15] was inactive. Besides, the compound was classed as inactive in test [16], in test [17] and in test [18]. Besides, the values for the AC50 in test [3], in [6] and in test [13] were 45.7 µM (active), 68.5 µM (active) and 27.6 µM (active), respectively.
